Data on 40 compounds can be found in PubChem BioAssay AID916 (National Center for Advancing Translational Sciences (NCATS), 2007).

Inconclusive results are not listed. Unmarked numbers belong to inactive results. The source made the active and inactive calls. The call rests on the fitted dose curve; in most records, active means well fitted activation curve with a large enough effect in the signal ratio, with a control signal flat (not every such curve was filed as active); inconclusive means small, poorly fitted or top-dose-only effect, or a change in a side signal; inactive means flat fitted curve, though single readings scatter; the % refers to the signal ratio.

The nature of the experiment: Confirmation Concentration-Response Assay for Cell signaling CRE-BLA (Fsk stim). The conditions noted are these: CHO CRE-bla reporter (cAMP response element driving beta-lactamase), NKH477 EC10 stim, FRET ratio; series mostly up to 38.3 µM; activation: at the top concentration. The source says: NIH Molecular Libraries Screening Centers Network [MLSCN] NIH Chemical Genomics Center [NCGC] MLSCN Grant: 1X01MH079867-01 Assay Provider: Marshall W. Nirenberg, U.S. National Heart, Lung and Blood Institute CRE beta-lactamase Assay Overview Memories persist for different lengths of time, from seconds or minutes to a lifetime. There are two kinds of memory: short-term memory (STM) and long-term memory (LTM). STM lasts for minutes to hours, which maybe mediated by modifications of molecules involved in synaptic functions. LTM lasts for days or longer, and may be due to the formation of new synapses or restructuring of existing synapses. LTM, but not STM, requires gene transcription and synthesis of proteins. CREB (cyclic-AMP Responsive Element Binding Protein) is one of the candidates plays an important role for enhancement of some types of LTM. CREB, a family of transcription factors, regulates the transcription of genes containing cAMP Responsive Elements (CRE). CRE is a nucleotide sequence often found in the promoter regions of genes that are binding sites for CREB. Using a beta-lactamase reporter-gene under control of cAMP responsive element, a cell-based assay [CellSensor(TM) CRE-bla CHO developed by Invitrogen Corp.] was used to measure forskolin-induced signaling. The selected compounds were measured for their ability to modulate positively the action of EC10 NKH 477, a water soluble forskolin, on reporter gene activity. Compounds were screened in a titration series in 1536-well format. Positive modulators were identified based on the AC50 values derived from the screening data.
NCGC Assay Protocol Summary 2000 cells/5uL in Opti-MEM medium containing 0.5% dialyzed FBS, 0.1 mM NEAA, 1 mM sodium pyruvate and 10 mM HEPES was dispensed into 1536-well plates and cells were cultured at 37 degrees Celsius overnight. Next day 23 nL of compounds or DMSO were delivered to each well using a pin tool, and 1uL of EC10 level of NKH 477, or EC100 level of IBMX, a PDE inhibitor, in the present of NKH 477, or assay medium was added. And then the plates were incubated at 37 degrees Celsius for 3 hours. 1 uL of CCF4-dye mixture was added to each well. After incubated at room temperature for 2 hours the plates were measured on an EnVision plate reader at Excitation 405nm, Emission1=460nm and Emission 2=530nm. The %Activity was determined from the ratio of 460nm/530nm. Keywords: NIH Roadmap, MLSCN, MLSMR, qHTS, NCGC, CRE, beta-lactamase reporter-gene assay.
On to `Cc1nn(-c2ccccc2)c2sc(C(=O)N(CC(=O)NC(C)(C)C)Cc3ccco3)cc12`, for which the Potency was 7.94 µM (active).
`O=C(c1cc(S(=O)(=O)N2CCOCC2)ccc1F)N1CCCc2ccccc21`: the “activation” value is -11.2%.
In the case of `Cn1c(C(=O)NCCCN2CCCC2=O)cc2c(=O)n(C)c3ccccc3c21`, the Potency was 25.1 µM (active).
Still for that read-out and setting: next, `CSc1nc2ccc(Nc3nc(N4CCOCC4)nc(N4CCOCC4)n3)cc2s1`: 12.6 µM (active).
Same read-out and setting: next, `CC[C@]1(O)C[C@@H]2CN(CCc3c([nH]c4ccccc34)[C@](C(=O)OC)(c3cc4c(cc3OC)N(C)[C@H]3[C@](O)(C(=O)OC)[C@@H](C(=O)OC)[C@@]5(CC)C=CCN6CC[C@@]43[C@@H]65)C2)C1`: 0.0631 µM (active); `CCOc1ccc(C2c3c(oc4ccccc4c3=O)C(=O)N2c2ccc(C)cn2)cc1OC` (stereo not given): 15.8 µM (active).
Still for that read-out and setting: to `COc1ccc(CCNC(=O)CSc2nc(C)nc3c2oc2ccccc23)cc1OC` belongs 12.6 µM (active); to `Cc1cc(N2CCN(S(=O)(=O)c3ccc4c(c3)OCCO4)CC2)n2ncnc2n1`, 3.16 µM (active).
Take `Cc1cc(Nc2ccc3ccccc3c2)n2ncnc2n1`: the “activation” value was 8.92%.
The same measure, in the same setting: to `Cc1ccc(-n2ncc3c(=O)[nH]c(SCC(=O)N4CCOCC4)nc32)cc1` belongs 13.5%; to `O=C(Nc1ccccc1O)c1cc(S(=O)(=O)N2CCOCC2)ccc1Cl`, 1.88%; to `Cn1c(/C(C#N)=C/Nc2ccccn2)nc2ccccc21`, 17.8%.
For the compound `CC[C@]1(O)C[C@@H]2CN(CCc3c([nH]c4ccccc34)[C@](C(=O)OC)(c3cc4c(cc3OC)N(C=O)[C@H]3[C@@](O)(C(=O)OC)[C@H](C(=O)OC)[C@@]5(CC)C=CCN6CC[C@]43[C@H]65)C2)C1`, the Potency is 0.501 µM (active).
On to `Fc1ccc(CSc2ncnc3c2oc2ccccc23)cc1`, for which the Potency was 10 µM (active).
Still for that read-out and setting: next, `CCOC(=O)C1=C(CN2CCC(C)CC2)NC(=O)NC1c1ccc(Cl)cc1` (stereo not given): 12.6 µM (active); `COC(=O)c1ccc(CSc2ccc3nnc(-c4cccc(F)c4)n3n2)o1`: 15.8 µM (active).
Consider `CN(C)c1nc(N(C)C)nc(N(C)C)n1`, for which the “activation” value was 8.09%.
As for `CCCN(C#N)c1nc(NCC)nc(NC(C)C)n1`, the Potency is 12.6 µM (active).
Consider `CC1(C)Cc2c(sc3nc(SCC#N)n(C4CCCCC4)c(=O)c23)CO1`, for which the Potency was 20 µM (active).
Same read-out and setting: next, `O=S(=O)(Nc1cccc(-c2nc3cccnc3s2)c1)c1ccc2c(c1)OCCO2`: 10 µM (active).
With `Cc1ccc(Nc2c3c(nc4ncnn24)CCC3)cc1`, the “activation” value is 17.4%.
For `Cc1cc(C)n(-c2nc(Nc3ccccc3)nc(-n3nc(C)cc3C)n2)n1`, the “activation” value was 18.6%.
On to `CCc1nc2nc(C)cc(Nc3cccc(C(F)(F)F)c3)n2n1`, for which the Potency is 7.94 µM (active).
On the same count and under the same terms, next, `CCc1nc(Nc2ccc3nccnc3c2)c2oc3ccccc3c2n1`: 1.58 µM (active).
For the compound `CCN(C(=O)c1cn(C)c(=O)c2cc(OC)c(OC)cc12)c1cc(OC)ccc1OC`, the “activation” value is 28.8%.
Regarding `COc1cc(-c2cc(=O)c3ccccc3o2)ccc1O`, the Potency was 15.8 µM (active).
As to `CCCN(CCC)CCNC(=O)c1cc2c(=O)n(C)c3ccccc3c2n1C`, the “activation” value is 6.98%.
Turning to `CCN(CC)c1nc2ccccc2n2cnnc12`, the Potency is 15.8 µM (active).
Take `CCCCCOC(=O)c1[nH]c2c(c1C)C(=O)CC(c1ccco1)C2` (stereo not given): the Potency was 0.251 µM (active).
On the same count and under the same terms, next, `COC(=O)c1ccc(CSc2nc3c(cnn3-c3ccc(F)cc3)c(=O)[nH]2)o1`: 15.8 µM (active).
Consider `Cc1cc(C)nc(N2CCN(c3nc(C)nc4c3oc3ccccc34)CC2)n1`, for which the “activation” value is 16.2%.
Same read-out and setting: next, `Fc1ccc(C2=Nn3c(Cc4ccccc4)nnc3SC2)cc1`: 12.1%.
Turning to `COC(=O)Nc1nc2ccc(C(=O)c3cccs3)cc2[nH]1`, the Potency is 0.794 µM (active).
Regarding `Cn1c(/C(C#N)=C/C2CC=CCC2)nc2ccccc21` (stereo not given), the “activation” value is 4.69%.
`CCOC(=O)c1ccccc1NC(=O)c1cc(S(=O)(=O)N2CCOCC2)ccc1F`: the Potency is 12.6 µM (active).
Still for that read-out and setting: to `COc1ccc(/C(O)=C(\C#N)c2nc3ccccc3n2C)cc1OC` belongs 15.8 µM (active).
As to `CC1CCc2c(sc3nc(C4CC4)nc(SCC(=O)NCc4ccco4)c23)C1` (stereo not given), the “activation” value is 17.7%.
With `O=c1[nH]c(SCc2ccccc2Cl)nc2c1cnn2-c1ccccc1`, the Potency is 3.98 µM (active).
For `Cc1sc2nc(SCc3nc4ccccc4[nH]3)n(Cc3ccco3)c(=O)c2c1C`, the Potency was 1.26 µM (active).
The same measure, in the same setting: to `CCc1nc(SCC(=O)N2CCc3ccccc32)c2oc3ccccc3c2n1` belongs 10 µM (active).
